# In the library only some 2.3% were active in any assay of this set; here they are far more common.
# M1 PAM: human M1 muscarinic receptor positive allosteric modulators, primary screen, CHO-K1 cells, Fluo-8 calcium fluorescence, 1536-well | AID 588819, 2011 | Muscarinic acetylcholine receptor M1 (Homo sapiens), P11229 | actives 0.088% (n = 360,000) | activation, % at 3 µM | CHO-K1 hM1, ACh EC20; 0% = ACh EC20, 100% = maximal ACh; in the data active = activation above about 19%, passing the limit was not always enough
# Target sequence (P11229 whole entry, looked up): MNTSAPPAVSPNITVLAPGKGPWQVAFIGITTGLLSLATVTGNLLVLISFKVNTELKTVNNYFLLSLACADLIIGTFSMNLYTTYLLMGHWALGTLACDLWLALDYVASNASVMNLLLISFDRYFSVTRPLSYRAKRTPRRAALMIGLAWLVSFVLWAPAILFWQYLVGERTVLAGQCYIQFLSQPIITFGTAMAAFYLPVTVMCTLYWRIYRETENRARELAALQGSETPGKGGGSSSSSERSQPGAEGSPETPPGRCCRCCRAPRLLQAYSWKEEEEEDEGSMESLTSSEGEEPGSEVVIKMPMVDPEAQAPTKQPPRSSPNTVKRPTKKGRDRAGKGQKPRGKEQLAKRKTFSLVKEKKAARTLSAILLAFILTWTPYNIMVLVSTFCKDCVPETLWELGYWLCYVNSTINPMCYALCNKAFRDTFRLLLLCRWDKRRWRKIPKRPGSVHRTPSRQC
# M1 antag: human M1 muscarinic receptor antagonists, primary screen, CHO-K1 cells, Fluo-8 calcium fluorescence, 1536-well; CHO-K1 hM1, ACh EC80 antagonist; inhibition, % at 3 µM; actives 1.3% (n = 360,000); AID 588852, 2011;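 active = percent inhibition above its own plate's cutoff, namely the mean of that plate's compound wells plus 3 SD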;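 note: peak over basal fluorescence ratio during 140 s after agonist addition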
# CHRM1 agonist: human M1 muscarinic receptor agonists, primary screen, Fluo-8 calcium fluorescence, CHO-K1 cells, HTS | CHO-K1 hM1, agonist mode; 0% DMSO, 100% acetylcholine EC100 | activation, % at 3 µM | actives 0.33% (n = 360,000) | AID 588814, 2011;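 active = activation above the run's mean compound activation plus 3 SD, cut at about 16% in these data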;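 note: peak over basal fluorescence ratio within a 140 s kinetic read after compound addition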
# M1 PAM parental: nonselective calcium activators in parental CHO-K1 cells, primary screen, counter-screen for M1 PAM project, cell-based, Fluo-8 calcium fluorescence, full deck, 1536-well | AID 602247, 2012 | activation, % at 3 µM | actives 0.02% (n = 360,000) | ATP EC20; 0% at ATP EC20, 100% at ATP max;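 active = activation above the run cutoff, the mean activation of all test compounds plus 3 SD, cut at about 40% in these data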;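 note: peak over basal fluorescence ratio in a 140 s read after ATP addition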
# CHO-K1 Ca antag: nonselective inhibitor or artifact in parental CHO-K1 cells; ATP-induced calcium, Fluo-8 fluorescence; inhibition, % at 3 µM; actives 0.6% (n = 360,000); AID 602250;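 active = inhibition above a per-plate cutoff, the plate's mean sample inhibition plus 3 SD, cut at about 24% in these data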
# M1 ag parental: counter-screen for M1 agonists: effect in parental CHO-K1 cells; Fluo-8 calcium fluorescence; scaled to maximal ATP response, vehicle zero; activation, % at 3 µM; actives 0.48% (n = 360,000); in the data active = activation above about 15%;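 note: untransfected CHO-K1 host cells lacking M1 receptor as counterscreen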
# A number is an active result; - = inactive; . = no result shown.
SMILES,M1 PAM,M1 antag,CHRM1 agonist,M1 PAM parental,CHO-K1 Ca antag,M1 ag parental
Cc1ccc(S(=O)(=O)NCC(=O)N2CCN(c3ccc(F)cc3)CC2)cc1,-,-,-,-,-,-
CCOC(=O)c1ccc(NC(=O)N2CCN(c3ccccn3)CC2)cc1,-,-,-,-,-,-
CC1CCCCC12NC(=O)N(CC(=O)c1ccc3c(c1)OCO3)C2=O (stereo not drawn),-,-,-,-,32.0,-
Cc1ccccc1NS(=O)(=O)c1cc2c3c(c1)CC(=O)N3CCC2,-,-,-,-,-,17.1
CCc1ccc(CN2CCC(Oc3ccc(C(=O)N4CCCCC4)cc3)CC2)cc1,-,42,-,-,-,-
C=CCN1C(=NC(=O)CCC(=O)O)SC2CS(=O)(=O)CC21 (stereo not drawn),-,-,-,-,-,-
Nc1nc(Nc2ccccc2)sc1C(=O)c1ccccc1,-,-,16.0,-,-,-
CN1/C(=C/C=C(C#N)C#N)C(C)(C)c2ccccc21,-,-,-,-,-,-
CSc1ccccc1NC(=O)CN(C)CC(=O)Nc1c(F)cccc1F,-,-,-,-,-,-
O=C1CCC/C(=N\NC(=O)c2ccc(CSc3cccc4cccnc34)cc2)C1,-,-,20.2,-,-,-
COc1cc(C(=O)N/N=C(\C)Cn2nc([N+](=O)[O-])cc2C)ccc1O,-,-,-,-,27.9,-
O=C(O)c1ccccc1/C=N/NC(=O)C1CCCCC1,-,-,-,-,-,-
CCCCn1c(=O)nc2n(-c3ccc(Cl)cc3)c3ccccc3cc-2c1=O,-,-,-,-,27.3,-
CC(C)C(=O)Nc1ccc(Br)cc1Cl,-,-,-,-,56,-
CCCCn1c(-c2ccc(Cl)cc2)nc2c(=O)n(C)c(=O)[nH]c21,-,-,-,-,-,-
COc1ccc(C(=O)Nc2ccc(N3CCN(Cc4ccccc4)CC3)cc2)cc1,-,-,-,-,-,-
O=[N+]([O-])c1ccc(Oc2c(F)c(F)nc(N3CCCC3)c2F)cc1,-,28,-,-,-,-
COCCCNC(=O)C(=O)Nc1cc2c3c(c1)CCN3C(=O)CC2,-,-,-,-,-,-
CN(c1ccc(OCC(=O)OCC(=O)Nc2ccc(F)cc2)cc1)S(=O)(=O)c1ccc(Cl)cc1,-,-,-,-,-,-
COc1ccc(C(C(=O)OCCN(C)C)c2ccccc2)cc1 (stereo not drawn),-,78.3,-,-,-,-
O=C(Nc1ccccc1)c1cc(C2CCCN(C(=O)C3CC3)C2)on1 (stereo not drawn),-,-,-,-,-,-
COC(=O)C(CC(=O)c1ccc(C)cc1)n1nc(C)cc1C (stereo not drawn),-,-,-,-,-,16
O=C(O)CCCC(=O)Nc1nc(-c2ccc(F)cc2)cs1,-,-,-,-,-,-
COc1ccc(Br)cc1/C(C)=N/NC1=NCCN1,-,79,68,-,-,-
O=C(O)CN1C(=O)c2cccc(Oc3ccc(Cl)cc3)c2C1=O,-,-,-,-,29.5,-
SMILES,M1 PAM,M1 antag,CHRM1 agonist,M1 PAM parental,CHO-K1 Ca antag,M1 ag parental
Cc1cccc(NC(c2ccc(O)cc2)c2ccc3ccc(C)nc3c2O)n1 (stereo not drawn),-,-,-,-,24.9,-
O=C(NCc1cc(C(F)(F)F)ccc1Cl)c1cccc2c1C(=O)c1ccc(N3CCC(N4CCCCC4)CC3)cc1S2(=O)=O,-,32,-,-,-,-
CC(=O)N(c1cccc(Br)c1)c1nc(C)cc(C)c1C#N,-,-,-,-,-,-
O=C(c1ccc(Br)o1)N1CCN(c2ccc(F)cc2)CC1,-,-,-,-,-,-
CCCN(C(=O)c1cc(S(=O)(=O)N(C)c2ccc(OCC)cc2)ccc1C)C1CCS(=O)(=O)C1 (stereo not drawn),-,-,-,-,-,-
C=COC(=O)CSc1snc(SCC(=O)OC)c1C#N,-,-,-,-,-,-
CCOc1ccc(NC(=O)CN(C)C(=O)c2c(C)nn(-c3ccccc3)c2Cl)cc1OCC,-,-,-,-,-,-
CC(=O)Nc1ccc(CN2CCN(C3CCCCC3)C(CCO)C2)cc1 (stereo not drawn),-,24,-,-,-,-
C[C@H](CO)N1C[C@H](C)[C@H](CN(C)S(=O)(=O)c2cccs2)Oc2ncc(-c3cc4ccccc4o3)cc2C1=O,-,-,-,-,-,-
CC(C)CN(CC(C)C)C(=S)Nc1ccc(Cl)cc1,-,-,-,-,-,-
CCCOc1ccc(C(=O)NC(=S)NNC(=O)c2c(-c3ccccc3)noc2C)cc1,-,62.1,96.9,-,-,32.7
CC1CN(C(=O)CSc2nnc(-c3cccs3)n2N)CC(C)O1 (stereo not drawn),-,-,-,-,-,-
C=CCN(C(=O)CN1CCCCC1)c1nc(-c2ccccc2)cs1,-,25,-,-,-,-
COc1cc(OC)cc(C(=O)N2CCN(C3CCC(C)CC3)CC2)c1 (stereo not drawn),-,31,-,-,-,-
CCOc1ccc(N2C(=O)/C(=C/c3ccco3)N(C)C2=S)cc1,-,-,-,-,27,-
Cc1ccc(NCc2nnc(SCC(=O)N3c4ccccc4Sc4ccccc43)o2)c(C)c1,-,-,-,-,-,-
Cc1ccc(Cl)c(OCCCCN(C)Cc2ccccc2)c1,-,37,-,-,-,-
Cc1ccc(N2C(=O)C3N=NN(CC(=O)N4N=C(c5ccccc5)CC4c4ccccc4)C3C2=O)cc1 (stereo not drawn),-,-,-,-,24.3,-
CCC(C)NC(=O)c1ccc(N2CC3CC(C2)c2cccc(=O)n2C3)c(NC(=O)c2c(F)cccc2F)c1 (stereo not drawn),-,-,22.4,-,-,-
O=C(CNC(=O)c1ccc(-c2ccccc2)cc1)Nc1cccc(CO)c1,-,-,-,-,-,-
C=CC(=O)Nc1ccc(N(C)c2ccnc(Nc3ccc(N4CCN(C)CC4)cc3)n2)cc1,-,56,-,-,-,-
CN(CC(=O)N1CCCc2c1c(=O)oc1ccc(O)cc21)Cc1ccccc1,-,24.4,-,-,-,-
CCC1CCCCN1C(=O)CCCOc1ccccc1 (stereo not drawn),-,-,-,-,-,-

# Screening data: PubChem, The Scripps Research Institute Molecular Screening Center
